# In the library only some 4% were active in any assay of this set; here they are far more common.
# Gli-Sufu block = blocks Gli-Sufu signaling in a luciferase reporter; Sufu-KO-LIGHT fibroblasts, Gli luciferase reporter luminescence; inhibition, % at 5 µM; 0.74% of 340,000 active;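 active = inhibition above about 55%, limit read from the data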
# CSC inhib = blocks cancer stem cells | cancer stem cell-like cells viability, luminescence | inhibition, % at 7.5 µM | 1.1% of 300,000 active | AID 2717; in the data active = inhibition above about 75%; inconclusive = no clear call, values can overlap the other calls; tested in HMLE shEcad cells
# Mdm2 MdmX PPI = human Mdm2/MdmX binding inhibition; AID 485346; inhibition, % at 8 µM; 3% of 330,000 active; SaOS-2 split-luciferase Mdm2/MdmX complementation, luminescence; O15151+Q00987;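 active = inhibition of at least 50% at 8 µM in the primary screen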
# Target sequence (O15151 whole entry, looked up): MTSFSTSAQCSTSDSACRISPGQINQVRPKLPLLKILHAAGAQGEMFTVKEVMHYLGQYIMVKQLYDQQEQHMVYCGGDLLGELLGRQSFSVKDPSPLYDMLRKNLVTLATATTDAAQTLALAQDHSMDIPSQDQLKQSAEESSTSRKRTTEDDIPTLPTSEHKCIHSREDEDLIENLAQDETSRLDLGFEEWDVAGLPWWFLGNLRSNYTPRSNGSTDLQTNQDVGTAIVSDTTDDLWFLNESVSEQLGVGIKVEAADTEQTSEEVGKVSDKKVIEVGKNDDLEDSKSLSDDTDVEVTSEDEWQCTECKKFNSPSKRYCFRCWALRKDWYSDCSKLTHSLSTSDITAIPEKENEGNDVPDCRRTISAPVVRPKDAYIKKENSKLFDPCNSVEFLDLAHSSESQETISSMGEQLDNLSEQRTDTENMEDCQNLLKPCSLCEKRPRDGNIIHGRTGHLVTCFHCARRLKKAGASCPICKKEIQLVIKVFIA
# Target sequence (Q00987 whole entry, looked up): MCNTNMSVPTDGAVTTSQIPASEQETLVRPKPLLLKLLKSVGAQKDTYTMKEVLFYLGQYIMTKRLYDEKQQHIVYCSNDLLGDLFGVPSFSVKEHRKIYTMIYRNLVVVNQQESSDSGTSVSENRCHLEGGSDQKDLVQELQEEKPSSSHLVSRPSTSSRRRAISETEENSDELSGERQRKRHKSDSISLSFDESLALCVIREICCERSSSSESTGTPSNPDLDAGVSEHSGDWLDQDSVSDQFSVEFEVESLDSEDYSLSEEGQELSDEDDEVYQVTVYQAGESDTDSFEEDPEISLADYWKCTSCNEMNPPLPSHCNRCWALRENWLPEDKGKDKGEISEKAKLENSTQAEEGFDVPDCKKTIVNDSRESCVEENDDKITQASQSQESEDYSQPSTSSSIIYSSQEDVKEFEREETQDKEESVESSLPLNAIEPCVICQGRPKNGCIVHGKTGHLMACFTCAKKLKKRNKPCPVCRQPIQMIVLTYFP
# PAX8 inh HTS = inhibitors of PAX8 transcriptional activity in RMG-I cells | inhibition, % at 12.6 µM | 1.2% of 360,000 active | RMG-I TPO-luciferase reporter, SteadyGlo, 24 h;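 active = mean replicate inhibition at least 60% with every replicate also reaching 60%; inconclusive = only one of the two criteria is met; inactive = mean below 60% and not all replicates reaching 60%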;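 note: luciferase light reporting Pax8 driven TPO promoter activity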
# Beta cell apopt = beta cell apoptosis inhibition. INS-1E cytokine-induced death, ATP luminescence, 48 h; percent of positive-control rescue, neutral wells zero. protection from apoptosis, % (no concentration beside the values). AID 435005. 0.8% of 300,000 active;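 active = Every replicate reaches about 75%, or at least half do and their mean reaches it too, limit read from the data; inconclusive = At least half of replicates reach the limit but their mean does not; inactive = Under half of replicates reach the limit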;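 note: higher means more ATP so stronger rescue from cytokine killing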
# Shn3 inh set2 = inhibitors of Schnurri-3 3'UTR reporter in osteoblasts | inhibition, % at 12.5 µM | Clone20 osteoblast Shn3 3'UTR firefly luciferase, 24 h | 0.52% of 360,000 active | AID 588674;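 active = mean inhibition of at least 75% with every replicate also reaching 75%; inconclusive = mean inhibition at least 75% but some replicate below; inactive = mean inhibition below 75%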
# Mdm2 MdmX conf = confirmation of human Mdm2/MdmX interaction inhibitors. 55% of 10,000 active. inhibition, % at 8 µM. Mdm2-MdmX binding, luminescent assay. AID 489028. shares compounds with Mdm2 MdmX PPI; in the data active = inhibition above about 40%
# FLuc counter = counter-screen for Mdm2/MdmX inhibitors: full-length luciferase; shares compounds with Mdm2 MdmX PPI; SaOS-2 full-length luciferase counterscreen, luminescence; inhibition, % at 8 µM; 77% of 6,200 active; AID 504607;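 active = mean inhibition at 8 µM reaching about 37%, which flags the compound as non-specific, limit read from the data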;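 note: p53-null SaOS-2 cells with luciferase driven by a doxycycline-inducible promoter; compound on cells about two nights before reading with doxycycline added after day one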
# Hits are given with their value; – = inactive; ? = inconclusive; · = no result shown.
SMILES,Gli-Sufu block,CSC inhib,Mdm2 MdmX PPI,PAX8 inh HTS,Beta cell apopt,Shn3 inh set2,Mdm2 MdmX conf,FLuc counter
CC(NCc1ccc(Cl)c(Cl)c1)C(O)c1ccccc1 (stereo unspecified),–,–,–,·,–,–,·,·
COC(=O)[C@@H]1[C@@H](CO)[C@@H]2Cn3c(ccc(C4=CCCCC4)c3=O)[C@H]1N2C(=O)Cc1ccccn1,·,·,·,–,·,·,·,·
COC(=O)C1=C(c2ccc(-c3ccccc3)c(F)c2)C[C@@H]2CC[C@H]1N2C(=O)NC1CCCCC1,–,–,69.2,–,–,–,41.3,64.0
N#Cc1cccc(-c2ccc([C@H]3[C@H](CO)N4CCCCN(C(=O)Cc5cccnc5)C[C@@H]34)cc2)c1,·,·,·,–,·,·,·,·
COc1ccccc1OP(=O)(Nc1cccnc1)Oc1ccccc1OC,–,·,50.7,–,·,–,48.1,74.4
COC(COC(N)=O)C1=C(N2CC2)C(=O)C(C)=C(N2CC2)C1=O (stereo unspecified),–,·,·,–,·,–,·,·
C/C1=C\[C@@H](C)C/C=C/[C@H]2[C@@H]3O[C@]3(C)[C@@H](C)[C@H]3[C@H](Cc4c[nH]c5ccccc45)NC(=O)[C@]32C(=O)/C=C/C(=O)[C@@H]1O,–,–,83,·,·,88,46,–
CC(C)c1ccc(N2C(=O)NC(=O)/C(=C\c3cnc(-c4ccccc4)nc3)C2=O)cc1,–,–,–,·,–,–,·,·
CCCCn1c(=O)c(C(=O)Nc2ccccc2C)c(O)c2ccccc21,–,–,–,·,–,–,·,·
CC=Cc1ccc2n(c1=O)C[C@@H]1[C@@H](CO)[C@H](C(=O)OC)[C@H]2N1C(=O)CC1CC1 (mixture of isomers),·,·,·,–,·,·,·,·
CCn1nc(/C=C/c2ccccc2)nc2c(=O)n(C)c(=O)nc1-2,91.2,·,97.4,94.4,·,97.8,85.1,–
CC(C)c1ccc(N2C(=O)NC(=O)/C(=C\C=C\c3ccco3)C2=O)cc1,–,99,56,–,–,·,–,·
COc1ccc(-[n+]2c(-c3ccccc3)cc(-c3ccccc3)cc2-c2ccccc2)cc1,83.3,–,86.6,92.5,111.3,·,88.2,–
CN[C@@H]1C[C@@H](c2ccc(Cl)c(Cl)c2)c2ccccc21,·,–,82.2,·,–,·,–,·
Nc1ncnc2c1ccn2[C@@H]1O[C@H](CO)[C@@H](O)[C@H]1O,–,–,100.3,·,·,96.1,100.2,50.1
O=c1[nH]c2ccccc2n1C1CCN(C(CCc2ccccc2)c2nnnn2-c2ccc3c(c2)OCCO3)CC1 (stereo unspecified),·,·,·,106,·,–,·,·
Cc1[nH]c2ccc(OC(F)(F)F)cc2c1CCNCc1ccc(Cl)cc1,–,104.4,82.6,–,–,–,50.6,47.6
N#CC1=C(N)Oc2c(c(=O)oc3ccccc23)C1c1ccncc1 (stereo unspecified),–,–,–,·,–,–,·,·
C[n+]1c(-c2ccccc2)cc(-c2ccc(O)cc2)cc1-c1ccccc1,–,–,–,–,–,–,·,·
COC12C(COC(N)=O)C3=C(C(=O)C(C)=C(N)C3=O)N1CC1C2N1C (stereo unspecified),–,–,74.4,·,–,–,–,·
O=C(Cc1ccccc1)N1CC2(C1)[C@@H](c1ccccc1)[C@@H](CO)N2Cc1cccc(F)c1,·,·,·,–,·,·,·,·
CC(=O)OC(C)(C)/C=C/C(=O)C(C)(O)C1[C@H](O)C[C@@]2(C)C3CC=C4C(CC[C@@H](O)C4(C)C)[C@]3(CO)C(=O)C[C@]12C (stereo partly specified),80.4,–,97.7,112.1,·,–,98.0,–
Cc1ccc(OC(=O)N(C)C[C@H]2OCc3ccccc3-c3c(n(C)c4ccccc34)C(=O)N([C@H](C)CO)C[C@@H]2C)cc1,·,·,·,–,·,·,·,·
CCOC(=O)C(C)Oc1cc(C)cc2oc(=O)c3c(c12)CCCC3 (stereo unspecified),–,·,–,·,·,–,·,·
Cc1ccc(NP(=O)(Oc2ccccc2F)Oc2ccccc2F)cc1C,–,–,·,–,–,–,·,·
SMILES,Gli-Sufu block,CSC inhib,Mdm2 MdmX PPI,PAX8 inh HTS,Beta cell apopt,Shn3 inh set2,Mdm2 MdmX conf,FLuc counter
O=C(O)[C@@H]1[C@@H](CO)[C@@H]2Cn3c(ccc(-c4ccccc4)c3=O)[C@H]1N2CC1CCCCC1,·,·,·,–,·,·,·,·
Clc1ccc(C[n+]2c(-c3ccccc3)cc(-c3ccccc3)cc2-c2ccccc2)cc1,70.0,–,89.9,97.3,122.4,–,83.8,–
O=C(Cc1ccncc1)N1CCCCN2[C@H](CO)[C@@H](c3ccc(C#CC4(O)CCCC4)cc3)[C@@H]2C1,·,·,·,–,·,·,·,·
Cc1ccccc1-c1ccc([C@@H]2[C@H](CO)N3CCCCN(C(=O)Cc4ccccn4)C[C@@H]23)cc1,·,·,·,–,·,·,·,·
Oc1ccc(-[n+]2c(-c3ccccc3)cc(-c3ccccc3)cc2-c2ccccc2)cc1,–,–,98.1,90.2,123.0,–,71.5,58.9
COc1ccc(OC(=O)N(C)C[C@@H]2OCc3ccccc3-c3c(n(C)c4ccccc34)C(=O)N([C@@H](C)CO)C[C@H]2C)cc1,·,·,·,–,·,·,·,·
COc1ccc(-n2nnnc2C(CCc2ccccc2)N2CCC(n3c(=O)[nH]c4ccccc43)CC2)cc1 (stereo unspecified),·,·,·,104,·,–,·,·
OC[C@H]1[C@@H]2c3ccccc3NC[C@@H]2N1Cc1cccnc1,·,·,·,–,·,·,·,·
COC(=O)[C@H]1[C@H](CO)[C@H]2Cn3c(ccc(-c4ccccc4F)c3=O)[C@@H]1N2C(C)=O,·,·,·,–,·,·,·,·
O=C1CN=C(c2ccc[nH]2)c2cc(Cl)ccc2N1,–,–,64.6,–,–,–,68.1,52.9
Cc1cccc(C)c1-n1nnnc1C(CCc1ccccc1)N1CCC(n2c(=O)[nH]c3ccccc32)CC1 (stereo unspecified),·,·,·,–,·,–,·,·
C/C=C/c1ccc(C2[C@@H]3CN(Cc4cccc(F)c4)C[C@H]2N3)cc1 (stereo partly specified),·,·,·,–,·,·,·,·
CCCC#Cc1ccc([C@H]2[C@@H](CO)N3CCCCN(C(=O)Cc4ccccn4)C[C@@H]23)cc1,·,·,·,–,·,·,·,·
O=c1[nH]c2ccccc2n1C1CCN(C(c2ccnc3ccccc23)c2nnnn2-c2ccc3c(c2)OCCO3)CC1 (stereo unspecified),·,·,·,77,·,–,·,·
COc1cc(C)c(CNCCc2c[nH]c3ccccc23)cc1C,–,–,64.3,–,–,–,–,·
CC=Cc1ccc2n(c1=O)C[C@@H]1[C@@H](CO)[C@H](C(=O)OC)[C@H]2N1S(=O)(=O)c1ccccc1C (mixture of isomers),·,·,·,–,·,·,·,·
O=C1NC(=O)N(Cc2ccccc2)C(=O)/C1=C/C=C/c1ccco1,–,90,–,–,–,–,·,·
CCn1c(NN=O)nc2ccccc21,70.1,–,77.5,–,98.7,?,71.9,–
